According to PubChem BioAssay (NCI):
The panel holds about 83,000 compounds, 20% with a hit somewhere; the sample as a whole holds those more often.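 Step 1: grow cells in 96-well plates. Step 2: add test compound at a single concentration. Step 3: incubate 48 h. Step 4: record percent growth.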 A number with no mark means an inactive call. Rule for the calls: active = growth percent below 10; inactive = the rest.

System: NCI-H226 lung
Assay: NCI-60 one-dose screen, 48 h (100 = growth as untreated, 0 = no growth, -100 = all killed)
Details: 10 µM unless noted

Compound	growth [%]
O=C(NNC(=O)c1ccc(-n2cc(-c3ccccc3)nn2)cc1)Nc1ccccc1	99.6
COc1ccc(-c2csc(N(C(=O)N3CCN(c4cc5c(cc4F)c(=O)c(C(=O)O)cn5C4CC4)CC3)c3ccccc3)n2)cc1	28.5
O=Nc1c(-c2c(O)[nH]c3ncccc23)[nH]c2ccccc12	78.6
CCN1CC(=O)N(/N=C2\C(=O)Nc3ccccc32)C1=S	69.6
O=C1CC(N2C(=O)/C(=C/C(Cl)=C\c3ccc([N+](=O)[O-])cc3)SC2=S)C(=O)N1c1ccc(Cl)cc1 (centres undefined)	95.5
CN(C)C1CCN(Cc2ccc(NC(=O)c3cncc(C#Cc4cnc(N)c5ncccc45)c3)cc2C(F)(F)F)CC1	90
Cn1cc(-c2nonc2-c2c[nH]c3ccc(Br)cc23)c2cc(Br)ccc21	44.8
C[C@@H]1CCC[C@H]1CC(N)C(=O)O (some centres undefined)	101
S=C(Nc1ccc(-c2nc(N3CCOCC3)c3cccn3n2)cc1)Nc1cccnc1	38.2
O=C(CN1C(=O)CCC1=O)Nc1ncc(Cc2ccc(F)cc2)s1	95.9
CN1CCN(C(=O)OCc2ccc3c(Cl)cc(Cl)c(O)c3n2)CC1	98.3
O=C(O)[C@@H]1c2ccccc2-c2ccccc2[C@H]1C(=O)O	97.8
Clc1ccc(Sc2cnc(-c3ccccc3)o2)cc1	106
C=C(C)[C@@H]1CC[C@]2(C(=O)NCC#CCN3CCN(C)CC3)CC[C@]3(C)[C@H](CC[C@@H]4[C@@](C)(CCC#N)[C@H](C(=C)C)CC[C@]43C)[C@@H]12	57.6
